In PubChem BioAssay (Tox21) one finds Potency data, which are given here for 14 compounds.

Records with an inconclusive call do not appear. A call without a number means that no potency is given here. Calls of active or inactive are those of the source. The call rests on the fitted dose curve; in most records, active means well fitted inhibition curve with a large enough effect in the signal ratio in the repeat runs (not every such curve was filed as active); inconclusive means weak or mixed curves, or effect the other way; inactive means no such curve, though single readings can be large or run the other way; the % refers to the signal ratio.

Chain of Bile acid receptor (Homo sapiens) (Q96RI1 whole entry, looked up): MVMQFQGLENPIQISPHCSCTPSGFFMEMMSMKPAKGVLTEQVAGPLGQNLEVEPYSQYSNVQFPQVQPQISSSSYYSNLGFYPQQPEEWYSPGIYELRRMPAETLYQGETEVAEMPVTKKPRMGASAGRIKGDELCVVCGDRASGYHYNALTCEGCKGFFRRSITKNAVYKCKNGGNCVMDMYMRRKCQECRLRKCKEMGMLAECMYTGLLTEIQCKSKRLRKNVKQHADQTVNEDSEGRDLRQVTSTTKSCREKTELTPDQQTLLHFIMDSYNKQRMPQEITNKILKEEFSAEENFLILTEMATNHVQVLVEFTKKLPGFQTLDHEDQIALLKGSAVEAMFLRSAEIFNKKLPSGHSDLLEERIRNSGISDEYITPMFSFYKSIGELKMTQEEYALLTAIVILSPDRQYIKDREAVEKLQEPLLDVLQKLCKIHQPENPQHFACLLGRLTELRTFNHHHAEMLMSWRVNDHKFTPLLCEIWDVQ

In the assay the target is Bile acid receptor (Homo sapiens) (UniProt Q96RI1). Nature of the assay: qHTS assay to identify small molecule antagonists of the farnesoid-X-receptor (FXR) signaling pathway (AID 743217). To be noted: HEK293T FXR-UAS-bla, beta-lactamase ratio, CDCA-stimulated, 16 h; series mostly up to 62.6 µM. Put shortly:
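Beta-lactamase reporter under UAS control in HEK 293T cells; compound exposure 16 h at 37 °C in the presence of chenodeoxycholic acid (50 uM final); signal from B/G FRET substrate after 2 h at room temperature.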
Regarding `O=[N+]([O-])c1cccc(S(=O)(=O)NCCNS(=O)(=O)c2cccc([N+](=O)[O-])c2)c1`, the Potency result is “inactive”.
Take `O=C1NCCN1`: the Potency entry was “inactive”.
The result for `Nc1c(I)cc(I)c(C(=O)N(CCC(=O)O)c2ccccc2)c1I` reads “inactive”; that for `O=C(O)c1snc(Cl)c1Cl`, “inactive”.
With `Cc1ccccc1N1C(=O)c2cc(S(N)(=O)=O)c(Cl)cc2NC1C` (centres undefined), the Potency entry was “inactive”.
The result for `CCOC(=O)C(C)Oc1ccc(Oc2nc3ccc(Cl)cc3o2)cc1` (centres undefined) reads “inactive”; that for `Oc1cc(O)c(Cl)cc1Cl`, “inactive”; that for `CCCCN(CCCC)CCCOC(=O)c1ccc(N)cc1`, “inactive”.
Consider `CCC(C)=O`, for which the Potency result is “inactive”.
Then `Cc1ccc(S(=O)(=O)NC2CCCCC2)cc1`, with “inactive”; and `CCCCCCCCCOC(C)=O`, with “inactive”.
As to `N#C[C@@H]1C[C@@H]2C[C@@H]2N1C(=O)[C@@H](N)C12CC3CC(CC(O)(C3)C1)C2`, the Potency entry was “inactive”.
As for `O=C(O)c1ccc(CO)o1`, the Potency entry was “inactive”.
On to `CC1(C)C2=CCCC(C)(C)[C@]23CC[C@H]1C3`, for which the Potency entry is “inactive”.
